Experimental data published in PubChem BioAssay AID686996 (Broad Institute, 2013).
Hit rate of the full screen: of about 350,000 compounds, about 1,900 (0.54%) were called active. This is one part of a sample in which actives are shown more often than they occur.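 How the source made its calls: active means mean inhibition across replicates at least about 35%, with every replicate also reaching that limit (limit read from the data); inconclusive means only one of the two criteria met; inactive means neither criterion met.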

Each molecule was assayed against Caspase-6 (Homo sapiens) (UniProt P55212) (assay: human caspase-6 inhibitors, primary screen, biochemical, VEID-R110 fluorescence, single point, set 2 (AID 686996;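 further: 0% = median of neutral control wells and 100% = no fluorescence left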)). Settings: purified caspase-6, Z-VEID-R110 cleavage fluorescence; at 12.5 µM; stronger effect = higher value.
Caspase-6 (Homo sapiens), sequence (P55212 24-179 limits assumed): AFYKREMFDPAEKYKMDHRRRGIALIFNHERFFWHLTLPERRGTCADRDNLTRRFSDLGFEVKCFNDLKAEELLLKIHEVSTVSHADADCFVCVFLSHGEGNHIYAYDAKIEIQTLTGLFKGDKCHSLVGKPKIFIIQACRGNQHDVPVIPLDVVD
Caspase-6 (Homo sapiens), sequence (P55212 194-293 limits assumed): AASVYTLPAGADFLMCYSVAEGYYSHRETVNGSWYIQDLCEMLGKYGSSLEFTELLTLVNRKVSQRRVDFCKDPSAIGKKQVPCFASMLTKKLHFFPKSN

Structure (SMILES) | inhibition
Oc1ccc(/C=N/N(Cc2ccccc2)c2ccccc2)cc1 | -0.437% (inactive)
COc1cccc(/C=C2\SC(=S)N(CCCC(=O)N3CCOCC3)C2=O)c1 | -1.77% (inactive)
CCOc1ccc(CCN2C(=O)c3cccnc3C2=O)cc1OCC | 3.27% (inactive)
CO[C@H]1CN(C)C(=O)c2cc(NC(=O)Nc3cccc(F)c3)ccc2OC[C@@H](C)N(C)C[C@@H]1C | -5.35% (inactive)
C[C@H](CO)N1C[C@H](C)[C@@H](CN(C)Cc2cccc(F)c2)Oc2cc(C#CC3CC3)ccc2S1(=O)=O | 0.411% (inactive)
COc1ccc(C(=O)/C=C/c2ccc(-c3ccccc3)cc2)cc1CSCC(=O)O | 63.7% (active)
C[C@@H]1CN([C@@H](C)CO)C(=O)c2cc(NC(=O)Nc3cccc4ccccc34)ccc2O[C@@H]1CN(C)C(=O)NC1CCCCC1 | 0.662% (inactive)
Cc1ccc(-c2nn(-c3ccccc3)cc2/C=C2\SC(=S)N(CCCCCC(=O)O)C2=O)o1 | 49.9% (active)
CC1CCCN(C(=O)c2cc(-c3ccco3)nc3ccccc23)C1 (stereo unspecified) | 2.88% (inactive)
O=C(NC[C@@H]1N[C@@H](CO)[C@H]1c1ccc(-c2cccnc2)cc1)c1cccc(F)c1 | 0.599% (inactive)
CC(=O)N1[C@@H](CO)[C@@H](c2ccc(C3=CCCC3)cc2)C12CN(C(=O)C1CC1)C2 | 0.171% (inactive)
C/C=C/c1ccc([C@@H]2[C@H](CO)N(S(=O)(=O)Cc3ccccc3)C23CN(C(=O)C2CCOCC2)C3)cc1 | 0.958% (inactive)
CC(C)(C)S(=O)N1Cc2cc(C(=O)NCCCN3CCOCC3)nc(-c3cccc(-c4cc5ccccc5o4)c3)c2[C@H]1CCO (stereo partly specified) | -2.64% (inactive)
COc1ccccc1-c1cccc(-c2nc(C(=O)N3CCN(C)CC3)cc3c2[C@H](CCO)N([S@@](=O)C(C)(C)C)C3)c1 | -1.46% (inactive)
O=C(Nc1ccncc1)c1ccc([N+](=O)[O-])cc1Cl | -0.931% (inactive)
O=C(c1cccc(F)c1)N1CC(=O)N2[C@H](C1)[C@@H](c1ccc(C#Cc3ccc(F)cc3)cc1)[C@@H]2CO | 1.71% (inactive)
CCCN1[C@H](C(=O)N2CCCCC2)[C@@H](CO)[C@@H]2Cn3c(ccc(-c4ccccc4F)c3=O)[C@@H]21 | 1.71% (inactive)
CCC(=O)N1C[C@@H](C)[C@H](OC)CN(C)C(=O)c2cc(NC(=O)NC3CCCC3)ccc2OC[C@H]1C | 0.917% (inactive)

Structure (SMILES) | inhibition
Cc1ccccc1NC(=O)CN1C(=O)N/C(=C\c2cccn2-c2cccc(C(=O)O)c2)C1=O | 63.2% (active)
COc1ccc(-c2cc3ncccc3cn2)cc1 | 1.91% (inactive)
CC(C)(C)[S@@](=O)N1Cc2cc(C(=O)O)nc(-c3cccc(-c4cccc(F)c4)c3)c2[C@H]1CCO | -2.52% (inactive)
Cc1noc(C)c1NC(=O)N(C)C[C@H]1Oc2c(NC(=O)c3nc4ccccc4s3)cccc2C(=O)N([C@@H](C)CO)C[C@@H]1C | -1.84% (inactive)
C[C@@H]1CN([C@@H](C)CO)C(=O)c2cc(NC(=O)Nc3ccc4c(c3)OCO4)ccc2O[C@@H](C)CCCCO[C@@H]1CN(C)S(=O)(=O)c1cccs1 | -0.287% (inactive)
COc1ccc2c3c([nH]c2c1)[C@H](CO)N(Cc1ccc(F)cc1)CC31CCN(Cc2ccccn2)CC1 | -3.59% (inactive)
Cc1noc(C)c1S(=O)(=O)N(C)C[C@@H]1Oc2ccc(NC(=O)Cn3cnnn3)cc2CC(=O)N([C@@H](C)CO)C[C@@H]1C | 2.4% (inactive)
COc1ccc(S(=O)(=O)N(C)C[C@H]2Oc3c(NC(=O)CCCCCC(=O)Nc4ccccc4N)cccc3C(=O)N([C@H](C)CO)C[C@H]2C)cc1 | -1.7% (inactive)
CC(C)CN1C(=O)CN(S(C)(=O)=O)CC1(C)C(=O)NCc1ccccc1 (stereo unspecified) | -0.689% (inactive)
O=C1OC(/C=C/c2ccccc2)=NC/1=C/c1ccco1 | 38.7% (active)
COc1ccccc1CN1CC[C@@H]2[C@@H](CO)Nc3ccc(C#Cc4ccccc4)cc3[C@@H]21 | 0.663% (inactive)
COc1ccc(S(=O)(=O)Nc2ccc3c(c2)CC(=O)N([C@@H](C)CO)C[C@@H](C)[C@@H](CN(C)C)O3)cc1 | 2.95% (inactive)
O=C(Nc1ccc2c(c1)OCCO2)C1CCCC1 | 35.2% (active)
COc1ccccc1NC(=O)N1C[C@H](O)COC[C@H]2O[C@H](CC(=O)NCCc3ccccc3)CC[C@@H]21 | 1.79% (inactive)
C#CCNc1ccc(C(=O)OCC)cc1 | -1.16% (inactive)
C[C@H]1CN([C@@H](C)CO)S(=O)(=O)c2ccc(-c3ccncc3)cc2O[C@H]1CN(C)S(C)(=O)=O | -2.14% (inactive)
CC(=O)N(C1=C(Cl)C(=O)c2ccccc2C1=O)c1ccc(C(=O)O)cc1 | 91% (active)
O=C(Cc1ccc(Br)cc1)NCCc1ccccc1 | 0.216% (inactive)
